# Measurements as given in PubChem BioAssay.
# Activity calls are given as the source filed them. Unless noted, no rule for the calls is given here.
# Assays:
# [1] = A549 cell viability effects, profiling panel, calcein-AM fluorescence, 48 h, basal (AID 1162); details: higher = more signal; also: test concentration not given here
# [2] = adipocyte viability effects, profiling panel, cell-based, 3T3-L1 adipocytes, calcein-AM fluorescence, 48 h, basal (AID 1163); details: 3T3-L1 adipocytes viability, higher = more signal; also: test concentration not given here
# [3] = HepG2 cell viability effects, profiling panel, calcein-AM fluorescence, 48 h, basal (AID 1164); details: higher = more signal; also: test concentration not given here
# [4] = MM1S cell viability effects, profiling panel, calcein-AM fluorescence, 48 h, basal (AID 1165); details: higher = more signal;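 also: viability of MM1S multiple myeloma cells under basal unstimulated conditions; test concentration not given here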
# [5] = basal RPMI8226 viability, no added stimulus, profiling panel, cell-based, calcein-AM fluorescence, 48 h, PK04 Diversity Set (AID 1166); details: RPMI8226 myeloma viability, higher = more signal;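 also: cells grown under basal conditions without added stimulus; test concentration not given here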
# [6] = basal HepG2 mitochondrial membrane potential changes, profiling panel, cell-based, JC-1 fluorescence, 24 h, 100 nL compound (AID 1167); details: higher = more signal; also: test concentration not given here
# [7] = basal 3T3-L1 adipocyte mitochondrial potential changes, profiling panel, cell-based, JC-1 fluorescence, 3T3-L1 adipocytes, 24 h, 100 nL compound (AID 1168); details: JC-1 mitochondrial fluorescence, higher = more signal, called active from +8 up or from −8 down; also: test concentration not given here
# [8] = basal RPMI8226 mitochondrial membrane potential changes, profiling panel, cell-based, JC-1 fluorescence, 24 h, 100 nL compound (AID 1169); details: RPMI8226 myeloma, JC-1 mitochondrial potential fluorescence, higher = more signal; also: test concentration not given here
# [9] = basal MM1S mitochondrial membrane potential changes, profiling panel, cell-based, JC-1 fluorescence, 24 h, 100 nL compound (AID 1170); details: higher = more signal; also: test concentration not given here
# [10] = A549 lung cancer cell viability effects, profiling panel, resazurin fluorescence, 24 h, PK04 Diversity Set (AID 1171); details: higher = more signal, called active from +8 up or from −8 down; also: test concentration not given here
# [11] = HepG2 liver cancer cell viability effects, profiling panel, resazurin fluorescence, 24 h, PK04 Diversity Set (AID 1172); details: higher = more signal; also: test concentration not given here
# [12] = basal S. cerevisiae growth modulation, no modifier, primary screen, OD600, strain BY4716, 24 h, basal condition (AID 1173); details: OD600, 24 h, higher = more signal, called active from +8 up or from −8 down
# [13] = MM1S myeloma cell viability, profiling panel, resazurin fluorescence, basal, 24 h, PK04 Diversity Set (AID 1174); details: higher = more signal, called active from +8 up or from −8 down;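 also: MM1S multiple myeloma cell line; test concentration not given here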
# [14] = molecular target: Dihydroorotate dehydrogenase (quinone), mitochondrial (Plasmodium falciparum (isolate 3D7)) (UniProt Q08210); assay: PfDHODH enzyme inhibitors, primary screen, biochemical, C-terminal His tag, absorbance 600 nm (AID 1175); details: DCIP absorbance 600 nm, higher = more signal, called active from +8 up or from −8 down;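 also: recombinant parasite enzyme with a five histidine tag at its C terminus; test concentration not given here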
# [15] = P. aeruginosa biofilm formation inhibitors, primary screen, strain PAO1, LB-PBS medium, absorbance 600 nm (AID 1176); also: test concentration not given here; details: P. aeruginosa PAO1 growth/biofilm, A600, 12 h; higher = more signal
# [16] = S. cerevisiae RM11-1a growth modifiers, primary screen, strain RM11-1a, OD600, basal, 24 h (AID 1177); details: OD600, 24 h, higher = more signal, called active from +8 up or from −8 down;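 also: cultures grown under basal conditions with no added stressor; test concentration not given here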
# [17] = E. coli acrAB mutant growth effects, primary screen, E. coli filamentation inducers, strain DRC39, OD650, 24 h (AID 1178); details: higher = more signal, called active from +8 up or from −8 down;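 also: growth measured as culture turbidity by optical density at 650 nm; test concentration not given here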
# [18] = E. coli acrAB mutant growth effects, primary screen, E. coli filamentation inducers, strain DRC39, OD650, 48 h (AID 1179);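 also: screen aims at cell division blockers that make cells filament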; details: E. coli DRC39 delta-acrAB growth, higher = more signal, called active from +8 up or from −8 down
# [19] = RPMI8226 myeloma cell viability, profiling panel, resazurin fluorescence, basal, 24 h, PK04 Diversity Set (AID 1180); details: higher = more signal;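 also: RPMI8826 multiple myeloma cell line at 5000 cells per well; test concentration not given here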
# [20] = molecular target: E3 ubiquitin-protein ligase XIAP (Homo sapiens) (UniProt P98170); assay: XIAP binders, primary screen, biophysical, small-molecule microarray, fluorescence 635 nm (AID 1181); details: small-molecule microarray binding, higher = more signal;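 also: score merges 667 nm emission and signal to noise over triplicate slides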
# Chain of E3 ubiquitin-protein ligase XIAP (Homo sapiens) (P98170 whole entry, looked up): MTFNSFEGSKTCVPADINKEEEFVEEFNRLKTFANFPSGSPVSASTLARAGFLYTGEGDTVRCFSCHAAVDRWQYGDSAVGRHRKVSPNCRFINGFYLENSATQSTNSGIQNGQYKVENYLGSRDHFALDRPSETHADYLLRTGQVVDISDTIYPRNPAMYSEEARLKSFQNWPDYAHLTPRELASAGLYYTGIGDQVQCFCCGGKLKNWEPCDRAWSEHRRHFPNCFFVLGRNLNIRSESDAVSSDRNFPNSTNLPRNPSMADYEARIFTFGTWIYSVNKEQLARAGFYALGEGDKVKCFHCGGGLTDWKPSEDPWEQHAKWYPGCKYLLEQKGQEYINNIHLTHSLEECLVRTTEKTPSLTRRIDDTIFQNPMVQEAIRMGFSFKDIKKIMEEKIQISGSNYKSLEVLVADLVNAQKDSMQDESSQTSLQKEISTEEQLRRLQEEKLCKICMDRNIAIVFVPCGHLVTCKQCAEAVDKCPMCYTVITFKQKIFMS
# Chain of Dihydroorotate dehydrogenase (quinone), mitochondrial (Plasmodium falciparum (isolate 3D7)) (Q08210 whole entry, looked up): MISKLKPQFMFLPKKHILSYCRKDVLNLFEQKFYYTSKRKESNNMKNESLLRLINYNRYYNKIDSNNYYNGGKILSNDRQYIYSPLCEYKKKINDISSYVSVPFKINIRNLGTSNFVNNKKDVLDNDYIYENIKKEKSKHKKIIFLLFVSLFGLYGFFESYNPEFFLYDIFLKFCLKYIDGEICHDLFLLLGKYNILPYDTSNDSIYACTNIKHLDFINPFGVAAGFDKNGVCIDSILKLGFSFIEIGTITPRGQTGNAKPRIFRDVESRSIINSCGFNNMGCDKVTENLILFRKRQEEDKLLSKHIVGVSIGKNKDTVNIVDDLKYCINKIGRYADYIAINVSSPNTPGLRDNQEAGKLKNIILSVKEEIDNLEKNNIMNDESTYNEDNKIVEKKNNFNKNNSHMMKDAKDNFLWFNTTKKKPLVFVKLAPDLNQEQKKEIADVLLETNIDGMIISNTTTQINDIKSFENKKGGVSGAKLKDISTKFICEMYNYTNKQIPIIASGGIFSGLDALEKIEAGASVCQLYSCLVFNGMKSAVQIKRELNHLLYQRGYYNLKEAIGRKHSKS
SMILES,z-score [1],z-score [2],z-score [3],z-score [4],z-score [5],z-score [6],z-score [7],z-score [8],z-score [9],z-score [10],z-score [11],z-score [12],z-score [13],composite z-score [14],z-score [15],z-score [16],z-score [17],z-score [18],z-score [19],composite z-score [20]
COC(=O)CC=C[C@@H](C)[C@@H](C=NOC[C@H]1O[C@H](c2ccccc2)C=C[C@@H]1Oc1ccc(OC)cc1)OC,0.0124,-0.701,-0.56,-0.831,-0.209,-1.05,-0.506 (inactive),0.16,-0.327,1.06 (inactive),0.167,0.805 (inactive),0.0784 (inactive),0.388 (inactive),0.335 (inactive),0.065 (inactive),0.0177 (inactive),-0.0331 (inactive),0.264,0.127
CCC1=NOC(CCC2CC(OC(=O)NCc3cccc4c3OCO4)CC3(CCCC(COC(=O)NCCc4ccccc4OC)O3)O2)C1 (stereo not given),-1.02,0.405,-2.26,-3.6,-3.84,0.559,-0.197 (inactive),-0.77,-2.17,0.492 (inactive),-0.211,-0.101 (inactive),0.0125 (inactive),-0.104 (inactive),1.43 (inactive),-0.509 (inactive),1.13 (inactive),0.918 (inactive),0.718,-0.294
C#CCCCON=C1C[C@@H](O)[C@@H](O)[C@@H]2[C@@H]3C(=O)N(CCC(=O)OCC)C(=O)[C@@H]3CC[C@H]12,0.278,0.73,0.249,-0.0993,0.111,0.0972,-0.367 (inactive),0.0174,-1.36,-1.11 (inactive),-1.1,-4.65 (inactive),-0.307 (inactive),-0.937 (inactive),-0.191 (inactive),-1.71 (inactive),0.0851 (inactive),0.1 (inactive),-0.192,-0.232
CON=C[C@@H](C)[C@H](OCc1ccccc1)C(C)C,-1.1,0.425,-0.0832,-0.43,-1.01,0.0714,0.634 (inactive),-0.408,0.699,0.073 (inactive),-0.304,-0.639 (inactive),0.548 (inactive),-2.72 (inactive),0.298 (inactive),-0.919 (inactive),-1.29 (inactive),-2.73 (inactive),-0.32,-0.409
CO[C@@H]1COC(=O)CC=C[C@@H](C)[C@H](OC)COC(=O)[C@@H](C)COC(=O)CC=C[C@H]1C,0.865,-0.159,1.48,0.397,-0.802,1.11,-0.661 (inactive),0.338,0.253,0.134 (inactive),0.225,-0.621 (inactive),0.586 (inactive),0.577 (inactive),-0.225 (inactive),0.401 (inactive),0.666 (inactive),0.733 (inactive),0.151,-0.0264
COc1cccc([C@H]2Oc3ccc(OC)cc3C(=NO[C@@H]3O[C@H](COC(C)=O)[C@@H](OC(C)=O)[C@H](OC(C)=O)[C@H]3OC(C)=O)[C@@H]2O)c1,0.679,-0.375,-0.104,-0.525,-0.476,-0.515,-3.37 (inactive),-0.0523,0.0745,-0.416 (inactive),-0.34,0.387 (inactive),-0.726 (inactive),-0.582 (inactive),0.347 (inactive),-1.02 (inactive),0.416 (inactive),-0.716 (inactive),-0.158,0.02
CSCC[C@@H]1NC(=O)CC=C[C@@H](C)COC(=O)[C@@H](C)COC1=O,0.63,0.115,1.47,0.269,0.341,0.852,0.0903 (inactive),-0.994,-0.122,0.377 (inactive),0.414,-0.739 (inactive),0.574 (inactive),0.0037 (inactive),-0.708 (inactive),-0.24 (inactive),0.422 (inactive),-0.962 (inactive),0.249,-0.0525
COC(=O)[C@H](C)NC(=O)CCC1CC(OC(=O)NCc2ccc3c(c2)OCO3)CC2(CCCC(COC(=O)NCCc3ccccc3OC)O2)O1 (stereo not given in full),-0.949,-0.976,-2.36,-3.53,-1.56,-1.34,0.354 (inactive),-0.241,-0.735,0.389 (inactive),-0.134,-0.148 (inactive),-0.344 (inactive),-1.07 (inactive),0.238 (inactive),0.0525 (inactive),0.775 (inactive),0.451 (inactive),-0.229,-0.252
COc1cccc([C@H]2Oc3ccc(OC)cc3C(=NOC(C)CN3CCCCc4nc(C)c(C)cc43)[C@@H]2O)c1 (stereo not given in full),0.217,-0.527,0.0117,-1.02,-0.836,-0.108,-0.832 (inactive),-0.00251,-0.144,-0.565 (inactive),-0.621,-0.951 (inactive),-1.16 (inactive),-0.695 (inactive),0.253 (inactive),-0.0905 (inactive),0.597 (inactive),0.748 (inactive),-1.16,-0.0525
CCCNC(=O)OC[C@H]1O[C@H](CCON=Cc2ccc(C(=O)N3[C@H](c4ccc(C)cc4)[C@@H](C)CC[C@H]3C(=O)OC)cc2)C=C[C@@H]1Oc1ccc(OC)cc1,-0.167,0.885,-0.0578,-0.164,-0.581,2.75,-3.26 (inactive),0.694,0.235,-0.471 (inactive),-0.73,1.85 (inactive),-0.686 (inactive),0.415 (inactive),0.511 (inactive),0.729 (inactive),0.567 (inactive),0.353 (inactive),-0.203,0.0623
CCOC(=O)NN=C1C[C@@H](O)[C@@H](O)[C@@H]2[C@@H]3C(=O)N(Cc4ccccc4)C(=O)[C@@H]3CC[C@H]12,0.29,0.114,-1.05,0.976,-2,0.366,0.42 (inactive),0.334,-0.68,0.939 (inactive),1.16,-0.892 (inactive),1.41 (inactive),-0.451 (inactive),0.483 (inactive),-1.1 (inactive),-0.077 (inactive),0.495 (inactive),1.89,-0.27
O=C1C[C@@H](O)[C@@H](O)[C@@H]2[C@@H]3C(=O)N(C[C@@H]4CCCO4)C(=O)[C@@H]3CC[C@@H]12,0.708,-0.378,1.12,0.107,-1.06,1.29,-0.248 (inactive),-0.407,0.345,-0.582 (inactive),-0.429,0.0532 (inactive),-0.272 (inactive),0.204 (inactive),0.565 (inactive),-0.129 (inactive),0.469 (inactive),0.582 (inactive),-0.12,-0.0989
CCOC(=O)[C@H](CC(C)C)NC(=O)CCC1CC(OC(=O)NCCc2ccc(F)cc2)CC2(CCCC(COC(=O)NCCOc3ccccc3)O2)O1 (stereo not given in full),-0.331,0.593,-2.7,-3.46,-3.56,-1.82,1.04 (inactive),-0.462,-0.0103,0.169 (inactive),-0.972,0.0544 (inactive),0.2 (inactive),0.95 (inactive),-0.883 (inactive),0.446 (inactive),-0.183 (inactive),0.168 (inactive),0.161,-0.214
CCOC(=O)C1=NO[C@]2(C=C(Br)C3(OCCCO3)[C@H]3O[C@H]32)C1,-0.718,-0.188,-0.186,-0.986,-0.172,-1.04,-0.207 (inactive),0.157,0.199,0.0721 (inactive),-0.706,-0.175 (inactive),-0.734 (inactive),-0.671 (inactive),-0.646 (inactive),-0.847 (inactive),0.336 (inactive),0.645 (inactive),-0.549,0.201
CC(C)CON=C1C[C@@H](O)[C@@H](O)[C@@H]2[C@@H]3C(=O)N(C(C)(C)C)C(=O)[C@@H]3CC[C@H]12,0.539,-0.519,-0.248,0.246,0.0151,-0.772,-0.697 (inactive),-0.369,-0.465,-0.77 (inactive),-0.184,0.528 (inactive),-0.426 (inactive),0.15 (inactive),-0.613 (inactive),-0.131 (inactive),0.366 (inactive),0.476 (inactive),-0.246,-0.102
CC=CC1=C(CO)C(=O)[C@@H]2O[C@@H]2C1=O,-0.912,-1.18,-0.88,-3.5,-2.88,-1.86,-0.316 (inactive),-1,-2.1,-0.315 (inactive),-0.714,-1.37 (inactive),-1.58 (inactive),0.324 (inactive),0.827 (inactive),-1.22 (inactive),0.246 (inactive),0.537 (inactive),-0.875,-0.0498
CCOC(=O)[C@H](Cc1ccccc1)NC(=O)CCC1CC(OC(=O)NCc2ccc3c(c2)OCO3)CC2(CCCC(COC(=O)NCCC(C)C)O2)O1 (stereo not given in full),0.339,1.36,-1.58,-3.41,-3.9,0.162,-0.375 (inactive),-0.212,-1.32,-0.149 (inactive),-0.341,-0.426 (inactive),0.812 (inactive),0.55 (inactive),-1.17 (inactive),0.895 (inactive),0.308 (inactive),0.249 (inactive),0.75,-0.0559
COC(=O)CC=C[C@@H](C)[C@@H](C=NO[C@@H](C)c1cn([C@H](CO)Cc2ccccc2)nn1)OC,0.52,1.03,0.656,0.354,-0.609,0.341,1.08 (inactive),0.0532,0.723,-0.493 (inactive),-0.849,-0.966 (inactive),0.104 (inactive),-0.842 (inactive),-0.418 (inactive),-2.71 (inactive),0.24 (inactive),-0.913 (inactive),-0.514,-0.139
